# Bioassay records deposited in PubChem BioAssay by several laboratories.
# CYP2C19 act – cytochrome P450 2C19 (human) activation; recombinant CYP2C19, luciferin-H EGE luminescence; hits give high values; 0 = fully inhibited enzyme, 1 = untreated enzyme; AID 1025; P33261; 96,000 tested, under 10 active; activation factor at 5 µM;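 active = activation factor of at least 2 at 5 µM in the primary screen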;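 note: 0 = wells with 2.5 mM tranylcypromine and 1 = vehicle-only wells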
# CYP2C9 inhib – blocks human cytochrome P450 2C9; P11712; CYP2C9 Supersomes, luciferin-H conversion, luminescence; inhibition, % at 5 µM; 96,000 compounds, 20% hits; AID 777;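 active = blocking of liver enzyme CYP2C9 beyond about 50% at 5 µM, limit read from the data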
# Target sequence (P11712 whole entry, looked up): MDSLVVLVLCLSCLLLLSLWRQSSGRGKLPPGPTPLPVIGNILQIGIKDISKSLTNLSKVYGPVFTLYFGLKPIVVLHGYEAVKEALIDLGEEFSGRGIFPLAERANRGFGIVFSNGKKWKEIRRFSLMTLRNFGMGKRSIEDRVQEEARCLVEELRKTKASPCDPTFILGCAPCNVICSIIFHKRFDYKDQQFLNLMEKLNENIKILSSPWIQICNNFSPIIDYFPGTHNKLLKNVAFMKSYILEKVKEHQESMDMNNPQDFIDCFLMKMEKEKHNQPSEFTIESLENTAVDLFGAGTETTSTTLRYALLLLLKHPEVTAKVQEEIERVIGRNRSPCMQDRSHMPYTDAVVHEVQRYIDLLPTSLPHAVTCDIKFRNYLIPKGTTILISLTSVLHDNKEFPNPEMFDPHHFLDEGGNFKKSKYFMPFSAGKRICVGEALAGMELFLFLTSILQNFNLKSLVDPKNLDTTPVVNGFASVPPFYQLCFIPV
# PostGolgi yeast – growth inhibition of a yeast mutant, post-Golgi transport screen; post-Golgi transport phenotypic cell assay; inhibition, % at 10 µM; 98,000 compounds, 0.9% hits; AID 739;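 note: yeast cells grown in 1536-well plates; yeast grown about 18 h at 30C before absorbance read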
# CYP2C19 inh – inhibitors of human CYP2C19; P33261; CYP2C19 Supersomes, luciferin-H EGE luminescence, 30 min; inhibition, % at 5 µM; 96,000 compounds, 21% hits;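 active = CYP2C19 inhibition above a set limit at 5 µM in the primary screen, cut at about 50% in these data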;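 note: plate controls were negative control wells for no effect and 2.5 mM tranylcypromine positive control for full effect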
# CYP2C9 act – activators of human CYP2C9. recombinant CYP2C9, luciferin-H conversion, luminescence; hits give high values; factor 1 = untreated enzyme, 0 = blocked. activation factor at 5 µM. 96,000 compounds, 1.4% hits;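 active = activation factor of 2 or more for CYP2C9 at a 5 µM dose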;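 note: 0 = sulfaphenazole-blocked wells and 1 = vehicle-only wells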
# PostGolgi ctrl – inhibits growth of the yeast control strain | inhibition, % at 10 µM | AID 738 | 98,000 compounds, 5% hits | efflux-deficient yeast background strain, growth absorbance A615, 16 h
# Starred values were filed as active, the others as inactive; x = not tested or not shown. A selection: hits, their analogues and other compounds. The true share with any hit is near 32%. Cut-off read from the data, not from the text of the source, unless noted: active = inhibition above about 30%; inactive = the rest.
SMILES,CYP2C19 act,CYP2C9 inhib,PostGolgi yeast,CYP2C19 inh,CYP2C9 act,PostGolgi ctrl
Clc1c(CSc2nc3ccccc3o2)nc2sccn12,0.5,-16.4,-2.0,48.4,1.2,36.2*
CSc1ccc(/C=N/n2c(C)cc(C)cc2=O)cc1,1,-15.5,-2.7,1.4,1.2,4.5
Cc1ccc(NC(=O)C2C(c3ccccc3)C2(Cl)Cl)c(C)c1 (configuration not stated),0,52.5*,-16.5,96.9*,0.5,19.9
CCOC(=O)C1CCN(S(=O)(=O)c2ccc(Cl)cc2OC)CC1,0.2,-43.0,-3.5,84.2*,1.4,8.8
CNc1nc(C)c(C(=O)c2ccc(Cl)cc2)s1,0.3,61.1*,-4.3,66.2*,0.4,17.9
O=C(NCCC1=CCCCC1)c1ccc(Br)o1,0.1,58.8*,-4.3,90.4*,0.4,2.5
CSCc1nnc(NC(=O)c2ccc(S(=O)(=O)N(CC(C)C)CC(C)C)cc2)o1,0.7,-5.3,-4.6,26.6,1.1,22.5
COc1nc(C)ccc1-c1noc(-c2ccncc2)n1,x,x,-8.8,x,x,0.0
COc1ccc(OCC(=O)NNc2c3ccccc3nc3ccccc23)cc1,1,-134.3,24.8,-0.1,2.3*,19.7
CCN=C1SC(CC(=O)Nc2ccccc2)C(=O)N1CC (configuration not stated),0.7,-0.7,-6.9,34.0,1,1.9
OCC(CO)(CO)n1cnnn1,0.9,23.3,-13.2,5.1,0.8,-7.5
Cn1ccnc1SCC(=O)c1ccc(Br)cc1,0.1,15.4,-6.0,93.0*,0.8,5.8
CCOC(=O)C(C(=O)OCC)C(C)C#CCN1CCCCC1 (configuration not stated),0.7,-21.7,0.6,28.5,1.2,-6.6
O=S(=O)(Nc1ncn[nH]1)c1ccc2ccccc2c1,1.1,-4.2,13.1,-11.6,1,-0.5
Cc1ccc2nc(NCCO)nc(-c3ccccc3)c2c1,0.9,33.0,4.6,10.9,0.7,12.5
COc1cccc(N(C(=O)c2cccs2)c2nc3ccccc3s2)c1,1,20.7,14.4,4.7,0.8,23.4
COc1ccc(/C=C/C(=O)NCc2cn(C)nc2C)cc1COc1ccc(Br)cc1,0.3,60.5*,-8.9,67.1*,0.4,12.1
Cc1cccc(C(=O)N/N=C/c2ccc(OC3CSC3)cc2)c1,1.1,1.2,2.6,-6.4,1,2.1
O=[N+]([O-])c1cc(/C=N/N2CCN(C3c4ccccc4-c4ccccc43)CC2)ccc1Cl,1,38.0,1.3,-1.8,0.6,6.8
Cc1cccc(C(=O)Nc2ccccc2C(=O)OCc2c(C)noc2C)c1,0.5,86.2*,3.2,46.3,0.1,14.2
COC(=O)C(/C=N/OCc1ccc([N+](=O)[O-])cc1)NC(=O)c1cccc(Cl)c1 (configuration not stated),0.2,61.0*,-4.6,78.6*,0.4,-0.4
Cn1cnnc1SCC(=O)N1CCC(Cc2ccccc2)CC1,0.2,1.0,-6.0,77.1*,1,0.4
O=C1/C(=N/n2cnnc2)c2ccccc2N1Cc1ccccc1,0.4,26.1,-2.1,62.7*,0.7,4.4
CN1CC[n+]2cnc3ccccc3c21,1.2,-16.2,13.1,-22.9,1.2,-1.6
O=C(NCCc1ccccc1F)C1CCCN1S(=O)(=O)c1ccccc1 (configuration not stated),0.2,25.7,-4.5,78.8*,0.7,-1.5
SMILES,CYP2C19 act,CYP2C9 inhib,PostGolgi yeast,CYP2C19 inh,CYP2C9 act,PostGolgi ctrl
CN(C)CC(=O)Nc1cc(C(F)(F)F)ccc1Cl,0.9,-124.3,37.9*,8.0,2.2*,8.2
CCOc1ccccc1C1CC(c2ccc(Br)cc2)Nc2nc(N)nn21 (configuration not stated),0.4,23.2,-1.6,64.0*,0.8,1.0
Cc1ccc(C)c(S(=O)(=O)NCc2ccc(C(=O)N3CCCCC3C)cc2)c1 (configuration not stated),0.4,-53.1,-9.6,57.1*,1.5,7.7
COc1ccc(N2C(=O)CSC2c2ccc3c(c2)OCO3)cc1 (configuration not stated),0.1,-21.5,8.5,89.0*,1.2,9.9
CCOC(=O)C(CC)(CC)C(=O)/C=C/c1ccc(Br)cc1,0.9,19.6,-3.4,13.5,0.8,27.2
O=C(CS(=O)c1cccc(C(F)(F)F)c1)Nc1ccccc1Cl (configuration not stated),0.5,-231.2,3.5,54.9*,3.3*,5.8
CC(C)NS(=O)(=O)c1ccc(OCC(=O)Nc2cccc3ccccc23)cc1,0.1,82.1*,3.4,87.9*,0.2,22.6
Cc1ccc2oc(-c3cccc(NC(=O)C4CCCO4)c3)nc2c1 (configuration not stated),0.9,20.2,6.1,12.2,0.8,1.1
Brc1cc(Br)c2nc(-c3ccc(N4CCOCC4)cc3)ccc2c1,1,7.9,3.0,-3.1,0.9,36.5*
CC(C)Cn1c2nc3ccccc3nc2c2c(=O)n(CCN3CCOCC3)cnc21,0.9,25.5,8.9,8.1,0.7,15.1
O=C(Cn1ccc2ccccc2c1=O)NCCC(=O)NC1CCN(Cc2ccccc2)CC1,1.1,-25.4,-3.5,-14.5,1.3,49.3*
Cc1cccc(NC(=O)c2cc(NC(=O)CCCC(=O)O)ccc2Cl)n1,1,-33.1,-0.8,1.4,1.3,-0.6
S=C(c1ccc(N2CCOCC2)cc1)N1CCOCC1,0.9,18.5,-10.6,8.7,0.8,2.5
COC(=O)c1ccccc1NC(=O)CN1CCC(NC(=O)c2ccccc2C)CC1,0.2,53.9*,17.4,82.4*,0.5,7.0
Cc1ccc(-n2c(C)cc(/C=N/NC(=O)c3ccc(CN4CCOCC4)cc3)c2C)cc1,1,29.8,2.7,-0.8,0.7,-7.2
O=C(NC1CCCC1)C1CCCN1C(=O)Nc1ccc(Cl)cc1 (configuration not stated),0.7,2.7,-2.7,27.1,1,16.9
CS(=O)(=O)N(CCc1ccccc1)CC(=O)NCc1ccc2c(c1)OCO2,0.7,30.9,-1.4,30.6,0.7,2.4
CCCC(C(=O)c1ccccc1)n1cncn1 (configuration not stated),0.8,5.2,1.7,17.1,0.9,-10.6
COc1ccc(S(=O)(=O)Nc2ccc(S(=O)(=O)Nc3nc(C)cc(C)n3)cc2)cc1OC,1,23.0,4.9,-2.3,0.8,31.5*
CCc1nnc(NC(=O)c2ccc(S(=O)(=O)N3CCCc4ccccc43)cc2)o1,1,62.3*,6.8,0.9,0.4,-2.0
O=C(CC(SCCO)c1ccc2c(c1)OCO2)c1ccco1 (configuration not stated),0,71.6*,-6.8,97.9*,0.3,8.7
COC(=O)C1=C(C)NC(=O)CC1c1ccc(C(=O)OC)cc1 (configuration not stated),0.8,13.0,-0.3,21.3,0.9,1.6
Cc1cc(C)n2nc(SCC(=O)c3cc(C)n(-c4cc(C)on4)c3C)nc2n1,0.7,9.6,-3.6,34.1,0.9,6.5
O=C(Nc1cnccn1)c1cccs1,1.1,-9.2,7.9,-9.8,1.1,7.7
COC(=O)COn1c(SCC(=O)OC)nc2ccccc2c1=O,0.7,27.6,1.9,31.5,0.7,-2.5
CCOc1ccc(N2C(=O)CSC23CCCCC3)cc1,0.2,31.7,4.8,83.8*,0.7,12.4
COc1cc(S(=O)(=O)N2CCC(N3CCCCC3)CC2)ccc1-n1cnnn1,1,-1.2,-0.2,-1.6,1,-7.3
CCOC(=O)Nc1ccc2c(C)cc(=O)oc2c1,0.9,-10.9,0.5,12.2,1.1,33.5*
